Test results as given in PubChem BioAssay AID651602 (The Scripps Research Institute Molecular Screening Center, 2012).
The whole screen tested about 360,000 compounds, of which about 950 (0.26%) were called active. No stated cut-off is given here; in the data, active means inhibition above about 11%; inactive means the rest. Shown is part of a subset that was picked to be rich in actives.

Experiment: reduced absorbance of E. coli cultures with phage – HTS, RecBCD inhibitor project, primary screen (AID 651602)
Details: growth absorbance, at 11.9 µM, hits give high values

| SMILES | inhibition |
| --- | --- |
| CCOC(=O)/C=C/c1ccccc1O | 4.3% (inactive) |
| COCCNC(=S)N(C)[C@H]1C[C@H]2c3[nH]c4ccccc4c3CCN2C[C@H]1[C@H](C)O | 0.63% (inactive) |
| Cc1c(C=O)c2ccccc2n1CC(=O)O | 0.31% (inactive) |
| COC(=O)[C@]12C[C@H](CC(=O)NCCC(C)C)C(=O)N(CCc3ccc(OC)c(OC)c3)C1=C[C@H](C(C)(C)C)O[C@@H]2C | 4.73% (inactive) |
| COC(=O)C1=C(C)N(Cc2ccc(C(F)(F)F)cc2)C(=NCc2ccc(C(F)(F)F)cc2)NC1c1cccc(Cl)c1 (stereo unspecified) | 1.58% (inactive) |
| CCOC(=O)C1CSCCS(=O)(=O)N1Cc1ccc(Cl)cc1 (stereo unspecified) | 0.55% (inactive) |
| CC1=C(C/C=C(\C)CCCC(C)CCCC(C)CCCC(C)C)C(=O)c2ccccc2C1=O (stereo unspecified) | 99.2% (active) |
| CCN1CCN(c2nc(Nc3cc(OC)ccc3OC)nc(Nc3cc(OC)ccc3OC)n2)CC1 | 99.1% (active) |
| NC1=NC(=O)C(Cc2cccc(Cl)c2)S1 (stereo unspecified) | 2.84% (inactive) |
| COc1ccc(-c2ccccc2C2Cc3nnccc3CN2C(=O)Nc2ccccc2)cc1 (stereo unspecified) | 3.48% (inactive) |
| Nc1ncnc2c1ncn2[C@@H]1O[C@H](C(=O)N[C@@H](CCc2ccccc2)C(=O)N2CCCN(Cc3cccs3)CC2)[C@@H](O)[C@H]1O | 2.53% (inactive) |
| C[C@H](CO)N1C[C@H](C)[C@@H](CN(C)C(=O)Nc2ccccc2F)OCc2cn(nn2)CCCC1=O | 0.72% (inactive) |
| CN1CCCc2nc(-c3ccccc3)ccc21 | 2.87% (inactive) |
| CC(NC(=S)Nc1ccccc1)C1COc2ccccc2O1 (stereo unspecified) | 4.25% (inactive) |
| COc1cccc(C(O)c2ncc(-c3ccc4ccccc4c3)[nH]2)c1 (stereo unspecified) | 12.1% (active) |
| Nc1nc2c(ncn2[C@@H]2O[C@H](C(=O)N[C@@H](Cc3ccccc3)C(=O)NCc3ccccc3)[C@@H](O)[C@H]2O)c(=O)[nH]1 | 3.17% (inactive) |
| CCCCCCn1cc(C(=O)O)c(=O)c2cc(F)c(N3CCCCC3)cc21 | 1.18% (inactive) |
| O=C(NC(Nc1nc2ccc([N+](=O)[O-])cc2s1)(C(F)(F)F)C(F)(F)F)c1ccccc1 | 12.8% (active) |
| CCn1cc(C(=O)NCCO)c(=O)c2cc(F)c(N3CCN(C)CC3)cc21 | 92.5% (active) |
| C[C@@H](CN1C2=NC[C@@H](Cc3ccccc3)N2C[C@H]1Cc1ccc(O)cc1)NC(=O)CCC1CCCCC1 | 2.48% (inactive) |
| Cc1ccc(N)cc1CN1CCN(c2ncc(Cc3ccccc3)cn2)CC1 | 1.25% (inactive) |

| SMILES | inhibition |
| --- | --- |
| COC(=O)[C@]12C[C@H](CC(=O)NCc3ccccc3)C(=O)N(CCC3=CCCCC3)C1=C[C@H](C(C)(C)C)O[C@@H]2C | 1.16% (inactive) |
| COC(=O)N/N=C/c1c[n+]([O-])c2ccccc2[n+]1[O-] | 37.5% (active) |
| C[C@H](O)[C@@H]1C(=O)N2CCc3c([nH]c4c(-c5ccc6c(c5)OCO6)cccc34)[C@@H]2C[C@@H]1N(C)C(=O)c1ccco1 | 4.12% (inactive) |
| COC(=O)C1=C(C)N(Cc2ccccc2C(F)(F)F)C(=NCC2CC2)NC1c1cccc(Cl)c1 (stereo unspecified) | 0.63% (inactive) |
| Oc1c(Cl)cc(Cl)c(Cl)c1Cc1c(O)c(Cl)cc(Cl)c1Cl | 17.2% (active) |
| CN1C(=O)C(Br)(Br)CC1c1cccnc1 (stereo unspecified) | 2.07% (inactive) |
| Clc1cccc2c1C1CC2CCN1Cc1ccccc1 (stereo unspecified) | 2.92% (inactive) |
| CC1CCN(C(=O)c2ncn3c2C(=O)N[C@@H](C)C3)CC1 | 0.88% (inactive) |
| COCc1[nH]nc2c1C(c1ccccc1)N(c1ccccc1)C2=O (stereo unspecified) | 1.43% (inactive) |
| COc1cccc(CNC(=O)[C@H]2CCCN2C(=O)[C@H]2CCCN2C(=O)C2CCCCC2)c1 | 2.87% (inactive) |
| COC(=O)C(C)N=Cc1ccccc1 (stereo unspecified) | 0.77% (inactive) |
| CC(=O)NN1C(=O)c2ccccc2NC1c1ccccc1 (stereo unspecified) | -1.19% (inactive) |
| O=C(NNC(=O)c1cc(S(=O)(=O)N2CCCCC2)ccc1Cl)c1ccccc1O | 1.7% (inactive) |
| CN(C)[C@@H]1C(=O)C(C(N)=O)=C(O)[C@@]2(O)C(=O)C3=C(O)c4c(O)ccc(Cl)c4[C@@H](O)[C@H]3C[C@@H]12 | 102% (active) |
| O=C(Nc1ccc(Cl)c(Cl)c1)N1CC=C(c2ccccc2)CC1 | 3.32% (inactive) |
| COCCCNC(=O)C[C@H]1C[C@@]2(C(=O)OC)C(=C[C@H](C(C)(C)C)O[C@@H]2C)N(Cc2ccc3c(c2)OCO3)C1=O | 0.08% (inactive) |
| Cc1cccc(NC(=O)c2ccc([N+](=O)[O-])o2)c1 | 14.2% (active) |
| O=C(NCc1ccccc1)[C@@H]1CCCN1C(=O)[C@H]1CCCN1C(=O)c1cccc(Cl)c1 | 1.16% (inactive) |
| COc1ccc2[nH]c(C)c(CCN(Cc3cccs3)C(=S)Nc3ccccc3OC)c2c1 | 1.75% (inactive) |
| Brc1ccc(COCCc2cn(Cc3ccccc3)c3ccccc23)cc1 | 2.34% (inactive) |
| CC[C@H](NC(=O)[C@H](Cc1ccccc1)NC(=O)[C@H]1O[C@@H](n2cnc3c(=O)[nH]c(N)nc32)[C@H](O)[C@@H]1O)c1ccccc1 | 3.64% (inactive) |

| SMILES | inhibition |
| --- | --- |
| COc1ccc(OC)c(NC(=O)CCN2CCC(C)CC2)c1 | -0.47% (inactive) |
| O=C(N[C@H](Cc1ccccc1)C(=O)N1CCCN(Cc2cccs2)CC1)[C@H]1O[C@@H](n2ccc(=O)[nH]c2=O)[C@H](O)[C@@H]1O | 3.33% (inactive) |
| O=C(C(=O)N1CCC(CNS(=O)(=O)Cc2ccccc2)CC1)c1cc2ccccc2o1 | 1.63% (inactive) |
| CCOc1ccc(N(CC(=O)NC2CCCCCC2)S(=O)(=O)c2c(C)[nH]c(=O)[nH]c2=O)cc1 | 80.4% (active) |
| COc1cccc(CNC(=O)[C@H]2CCCN2C(=O)[C@H]2CCCN2C(=O)c2cc(F)cc(F)c2)c1 | 0.85% (inactive) |
| COC(=O)c1ccc(CN2C(=O)[C@]3(OCCC=C[C@H]3C)c3c(Br)cccc32)cc1 | 1.58% (inactive) |
| Cc1cccc(C)c1NC(=O)CN1CCN(c2ccc(F)cc2)CC1 | 2.55% (inactive) |
| CC(C)CNc1cccc2c1S(=O)(=O)N[C@H](C)CO2 | 5.2% (inactive) |
| C[C@H]1[C@H](c2ccccc2)Oc2cc(Br)ccc2S(=O)(=O)N1Cc1cccc(F)c1 | 1.98% (inactive) |
| CN1CCCCC(NC(=O)C(C)(C)C)C1=O (stereo unspecified) | 2.65% (inactive) |
| Cc1cc(N2CCN(C(=O)OC(C)(C)C)C[C@H]2C)ccc1N1CCN(Cc2ccccc2)[C@H](C)C1 | 7.28% (inactive) |
| CCCCCCCCN1C(=O)[C@@H](CC(=O)NCc2ccccc2)C[C@@]2(C(=O)OC)C1=C[C@H](C(C)(C)C)O[C@@H]2C | 1.01% (inactive) |
| Cc1noc(C)c1NC(=O)Nc1ccc2c(c1)C(=O)N([C@H](C)CO)C[C@H](C)[C@H](CN(C)Cc1ccncc1)OCCCC[C@@H](C)O2 | 2.8% (inactive) |
| O=C(NNC(=O)c1ccccc1O)c1ccccc1O | 30% (active) |
| COc1ccccc1CCn1cnc(-c2ccccc2)c1C(C)C | 1.47% (inactive) |
| O=C(Cn1cc(C(=O)c2cccs2)c2ccccc21)NCc1cccs1 | 3.17% (inactive) |
| CC(C)CNc1cccc2c1S(=O)(=O)N[C@H](CC(C)C)CO2 | 2% (inactive) |
| CC1CN(C(=S)Nc2ccccc2F)CC(C)O1 (stereo unspecified) | 2.38% (inactive) |
| O=C(Nc1cc(-c2ccccc2)nn1-c1ccccc1F)c1ccc([N+](=O)[O-])cc1 | 3.65% (inactive) |
| Cc1cn([C@H]2C[C@H](O)[C@@H](/C=C/C(=O)NCCCc3ccccc3)O2)c(=O)[nH]c1=O | 3.27% (inactive) |
| O=[N+]([O-])c1cc([N+](=O)[O-])c2cccnc2c1O | -2.95% (inactive) |

| SMILES | inhibition |
| --- | --- |
| O=C(CC(=O)N/N=C\c1cccc(Cl)c1Cl)NCc1ccccc1 | 3.05% (inactive) |
| CC1CCCN(c2cccc3c2S(=O)(=O)N(Cc2ccc(F)cc2)[C@@H](C)[C@H](c2ccccc2)O3)C1 (stereo partly specified) | 1.59% (inactive) |
| ON=C1/C(=N\O)CC2(C/C1=N/O)OCCO2 | 13.7% (active) |
| Cc1cn(C2OC[C@@H](O)[C@@H]2CO)c(=O)[nH]c1=O (stereo partly specified) | 0.95% (inactive) |
| C=CCN=C1NC(c2ccccc2)C(C(=O)OC)=C(C)N1Cc1ccc(C(F)(F)F)cc1 (stereo unspecified) | 3.49% (inactive) |
| C[C@H]1CN([C@@H](C)CO)C(=O)CCCn2nncc2CO[C@@H]1CN(C)C(=O)Nc1ccc(N2CCN(C)CC2)cc1 | 0.4% (inactive) |
| C[C@@H]1ON(C)[C@H]2C[C@H]3c4cc(N5CCOCC5)ccc4CCN3C[C@@H]12 | 1.27% (inactive) |
| COC(=O)Cc1nnn2c1[C@H](C)[C@H](c1ccccc1Br)OCC2 | -1.01% (inactive) |
| CN[C@H]1C[C@H]2c3[nH]c4c(-c5ccccc5)cccc4c3CCN2C(=O)[C@H]1[C@H](C)O | 1.58% (inactive) |
| CCOc1ccc(C(CC(=O)O)n2cnnn2)cc1OC (stereo unspecified) | 3.64% (inactive) |
| CC1CCN(C(=O)Cn2cc(C(=O)c3ccco3)c3ccccc32)CC1 | 2.64% (inactive) |
| CCc1c(-c2ccccc2OC)ncn1CCc1ccccc1OC | 0.54% (inactive) |
| C=CC1=C(C(=O)O)N2C(=O)[C@@H](NC(=O)/C(=N\OCC(=O)O)c3csc(N)n3)[C@H]2SC1 | 99.8% (active) |
| Nc1nonc1-n1nnc(C(=O)N/N=C/c2cc(Br)ccc2O)c1CSC1=NCCS1 | 11.6% (active) |
| O=C(COC(=O)COc1cc(Cl)c(Cl)cc1Cl)NC1CC1 | 3.17% (inactive) |
| CCCCNC(=O)c1cn(CC)c2cc(N3CCN(C(=O)c4ccco4)CC3)c(F)cc2c1=O | 1.02% (inactive) |
| O=C1c2ccccc2C2=Nc3ccccc3SC(c3ccccc3F)C12 (stereo unspecified) | 19.6% (active) |
| O=C(Nc1ccc(C2CC2(Cl)Cl)cc1)c1cccc([N+](=O)[O-])c1 (stereo unspecified) | 1.49% (inactive) |
